Measurements reported in PubChem BioAssay (NCATS).
Records with an inconclusive call do not appear. Active and inactive are the calls of the source. Calls follow the shape of the dose curve; as a rule, active = well fitted curve in the direction sought with a large enough effect; inconclusive = small, poorly fitted or top-dose-only effect, or another doubt; inactive = no such curve, though single readings can be large; an effect the other way counts as inactive or inconclusive.

What was measured:
NIH3T3 = experiment: qHTS assay to identify novel small-molecules to repurpose for Merkel cell carcinoma treatment (AID 1296009); conditions: MCC and control cell lines, CellTiter-Glo viability, 72 h; at 44.8 µM (top of the series) unless noted; also: nearly all actives have a fitted effect of over 60% in size
In short: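 72 hr, 37 degree celsius; NPC 8-pt / MIPE 11-pt dose response; compound pinned in DMSO; CellTiter-Glo, 10 min RT, luminescence; normalized to no-cell and DMSO controls.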

C33A = experiment: Primary qHTS to identify gynecologic anti-cancer compounds using libraries of approved drugs and bioactive compounds (AID 1345084); conditions: Gynecologic cancer cell panel viability, ATPlite luminescence, 48 h; series mostly up to 57.5 µM; also: % is scaled to controls: 0 for no effect and ±100 for the full control effect; nearly all actives have a fitted effect of over 55% in size
In short: (§1)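 Cell viability after 48 h drug treatment, ATPlite luminescence readout; five doses.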

CAOV3 = experiment: as above; conditions: Gynecologic cancer cell panel viability, ATPlite luminescence, 48 h; series mostly up to 57.5 µM
In short: as §1

CASKI = experiment: as above; conditions: Gynecologic cancer cell panel viability, ATPlite luminescence, 48 h; series mostly up to 57.5 µM
In short: as §1

Es-2 = experiment: as above; conditions: Gynecologic cancer cell panel viability, ATPlite luminescence, 48 h; series mostly up to 57.5 µM
In short: as §1

HeLa = experiment: as above; conditions: Gynecologic cancer cell panel viability, ATPlite luminescence, 48 h; series mostly up to 57.5 µM
In short: as §1

Hek293T = experiment: as above; conditions: Gynecologic cancer cell panel viability, ATPlite luminescence, 48 h, control line for the selectivity index; series mostly up to 57.5 µM
In short: as §1

JEG-3 = experiment: as above; conditions: Gynecologic cancer cell panel viability, ATPlite luminescence, 48 h; series mostly up to 57.5 µM
In short: as §1

OV90 = experiment: as above; conditions: Gynecologic cancer cell panel viability, ATPlite luminescence, 48 h; series mostly up to 57.5 µM
In short: as §1

PA-1 = experiment: as above; conditions: Gynecologic cancer cell panel viability, ATPlite luminescence, 48 h; series mostly up to 57.5 µM
In short: as §1

SKOV3 = experiment: as above; conditions: Gynecologic cancer cell panel viability, ATPlite luminescence, 48 h; series mostly up to 57.5 µM
In short: as §1

Tov-21-G = experiment: as above; conditions: Gynecologic cancer cell panel viability, ATPlite luminescence, 48 h; series mostly up to 57.5 µM
In short: as §1

Tov112D = experiment: as above; conditions: Gynecologic cancer cell panel viability, ATPlite luminescence, 48 h; series mostly up to 57.5 µM
In short: as §1

COc1cc(Nc2nc3c(s2)CCCC3c2ccccc2)ccc1-n1cnc(C)c1 (configuration not stated)
inactive: outcome (NIH3T3) inactive [at 9.27 µM] | activity change, negative = cytotoxicity (C33A) 6.98% [at 11.6 µM] | activity change, negative = cytotoxicity (CAOV3) 6.61% [at 11.6 µM] | activity change, negative = cytotoxicity (CASKI) 15.8% [at 11.6 µM] | activity change, negative = cytotoxicity (Es-2) 3.55% [at 11.6 µM] | activity change, negative = cytotoxicity (HeLa) -6.36% [at 11.6 µM] | activity change, negative = cytotoxicity (Hek293T) 8.6% [at 11.6 µM] | activity change, negative = cytotoxicity (JEG-3) 2.94% [at 11.6 µM] | activity change, negative = cytotoxicity (OV90) 7.49% [at 11.6 µM] | activity change, negative = cytotoxicity (PA-1) 7.13% [at 11.6 µM] | activity change, negative = cytotoxicity (SKOV3) 7.37% [at 11.6 µM] | activity change, negative = cytotoxicity (Tov-21-G) 9.24% [at 11.6 µM] | activity change, negative = cytotoxicity (Tov112D) 0.142% [at 11.6 µM]

Cc1ccc(Cl)cc1N(CC(=O)Nc1c(F)cccc1F)S(C)(=O)=O
inactive: outcome (NIH3T3) | Potency (C33A) | Potency (CAOV3) | outcome (CASKI) | Potency (Es-2) | Potency (HeLa) | Potency (Hek293T) | Potency (JEG-3) | Potency (OV90) | Potency (PA-1) | Potency (SKOV3) | Potency (Tov-21-G) | Potency (Tov112D)

CC[C@@H](Nc1c(Nc2cccc(C(=O)N(C)C)c2O)c(=O)c1=O)c1ccc(C)o1
inactive: outcome (NIH3T3) | Potency (C33A) | Potency (CAOV3) | outcome (CASKI) | Potency (Es-2) | Potency (HeLa) | Potency (Hek293T) | Potency (JEG-3) | Potency (OV90) | Potency (PA-1) | Potency (SKOV3) | Potency (Tov-21-G) | Potency (Tov112D)

C=C1CCC2C(C)(C(=O)OC)CCCC2(C)C1CCC1=CCOC1=O (configuration not stated)
inactive: outcome (NIH3T3) | Potency (C33A) | Potency (CAOV3) | outcome (CASKI) | Potency (Es-2) | Potency (HeLa) | Potency (Hek293T) | Potency (JEG-3) | Potency (OV90) | Potency (PA-1) | Potency (SKOV3) | Potency (Tov-21-G) | Potency (Tov112D)

O=C(Nc1cc(-c2ccccc2)nn1-c1ccccc1F)c1ccc([N+](=O)[O-])cc1
inactive: outcome (NIH3T3) | Potency (C33A) | Potency (CAOV3) | outcome (CASKI) | Potency (Es-2) | Potency (HeLa) | Potency (Hek293T) | Potency (JEG-3) | Potency (OV90) | Potency (PA-1) | Potency (SKOV3) | Potency (Tov-21-G) | Potency (Tov112D)

CCN=C1N[C@@H]2[C@@H](O)[C@H](O)[C@@H](CO)O[C@@H]2S1
inactive: outcome (NIH3T3) | Potency (C33A) | Potency (CAOV3) | outcome (CASKI) | Potency (Es-2) | Potency (HeLa) | Potency (Hek293T) | Potency (JEG-3) | Potency (OV90) | Potency (PA-1) | Potency (SKOV3) | Potency (Tov-21-G) | Potency (Tov112D)

Cc1cc(CNC(=O)c2cc(C(=O)NCc3ccc(F)c(C)c3)ncn2)ccc1F
inactive: outcome (NIH3T3) | Potency (C33A) | Potency (CAOV3) | outcome (CASKI) | Potency (Es-2) | Potency (HeLa) | Potency (Hek293T) | Potency (JEG-3) | Potency (OV90) | Potency (PA-1) | Potency (SKOV3) | Potency (Tov-21-G) | Potency (Tov112D)

C=CC(C)(O)CC/C=C(\C)C(=O)O[C@@H]1[C@@H](O)[C@H](OC(C)(C=C)CC/C=C(\C)C(=O)O)O[C@H](CO)[C@H]1OC(=O)/C(C)=C/CCC(C)(O)C=C (some centres not stated)
inactive: outcome (NIH3T3) inactive [at 17.4 µM] | Potency (C33A) | Potency (CAOV3) | outcome (CASKI) | Potency (Es-2) | Potency (HeLa) | Potency (Hek293T) | Potency (JEG-3) | Potency (OV90) | Potency (PA-1) | Potency (SKOV3) | Potency (Tov-21-G) | Potency (Tov112D)

O=C(NC1Cc2ccccc2N(C[C@@H](O)CO)C1=O)c1cc2cc(Cl)sc2[nH]1 (some centres not stated)
inactive: outcome (NIH3T3) | Potency (C33A) | Potency (CAOV3) | outcome (CASKI) | Potency (Es-2) | Potency (HeLa) | Potency (Hek293T) | Potency (JEG-3) | Potency (OV90) | Potency (PA-1) | Potency (SKOV3) | Potency (Tov-21-G) | Potency (Tov112D)

CNc1nc(Cc2ccccc2)nc2c1CCNC[C@@H]2C
inactive: outcome (NIH3T3) | Potency (C33A) | Potency (CAOV3) | outcome (CASKI) | Potency (Es-2) | Potency (HeLa) | Potency (Hek293T) | Potency (JEG-3) | Potency (OV90) | Potency (PA-1) | Potency (SKOV3) | Potency (Tov-21-G) | Potency (Tov112D)

CC1(CO)CCCC2(C)C3COC(=O)C3=CC(O)C12 (configuration not stated)
inactive: outcome (NIH3T3) | Potency (C33A) | Potency (CAOV3) | outcome (CASKI) | Potency (Es-2) | Potency (HeLa) | Potency (Hek293T) | Potency (JEG-3) | Potency (OV90) | Potency (PA-1) | Potency (SKOV3) | Potency (Tov-21-G) | Potency (Tov112D)

O=C(Nc1cc(-c2ccccc2)nn1-c1ccccc1)c1ccc([N+](=O)[O-])cc1
inactive: outcome (NIH3T3) | Potency (C33A) | Potency (CAOV3) | outcome (CASKI) | Potency (Es-2) | Potency (HeLa) | Potency (Hek293T) | Potency (JEG-3) | Potency (OV90) | Potency (PA-1) | Potency (SKOV3) | Potency (Tov-21-G) | Potency (Tov112D)

COC(=O)[C@H](O)[C@H]1C(C)(C)[C@H](OC(C)=O)[C@@]2(O)C(=O)[C@]1(C)C1CC[C@]3(C)C(CC(=O)O[C@H]3c3ccoc3)[C@]13O[C@@H]32 (some centres not stated)
inactive: outcome (NIH3T3) inactive [at 17.4 µM] | Potency (C33A) | Potency (CAOV3) | outcome (CASKI) | Potency (Es-2) | Potency (HeLa) | Potency (Hek293T) | Potency (JEG-3) | Potency (OV90) | Potency (PA-1) | Potency (SKOV3) | Potency (Tov-21-G) | Potency (Tov112D)

CC(C)=CCC(O)[C@](C)(O)C1[C@H](O)C[C@@]2(C)C3CC=C4C(C[C@H](O)[C@@H](O[C@@H]5O[C@H](CO)[C@@H](O)[C@H](O)[C@H]5O)C4(C)C)[C@]3(C)C(=O)C[C@]12C (some centres not stated)
inactive: outcome (NIH3T3) inactive [at 17.4 µM] | Potency (C33A) | Potency (CAOV3) | outcome (CASKI) | Potency (Es-2) | Potency (HeLa) | Potency (Hek293T) | Potency (JEG-3) | Potency (OV90) | Potency (PA-1) | Potency (SKOV3) | Potency (Tov-21-G) | Potency (Tov112D)
